# Screens: PubChem, National Center for Advancing Translational Sciences (NCATS)
# In the library only some 12% were active in any assay of this set; here they are far more common.
# G9a inh – inhibitors of human histone lysine methyltransferase G9a; G9a H3K9 monomethylation, AlphaScreen, 2 h; 350,000 tested, 8.8% active; Potency, µM (top dose mostly 102 µM), without a hit: at the highest dose activity, negative = inhibition, actives largely listed as inhibitors; further: potency means the concentration at half of the fitted maximal effect; on the % scale 0 is the no-effect control and ±100 the full control effect; nearly all actives have a fitted effect of over 75% in size
# Target sequence (Q96KQ7 913-1193 limits assumed): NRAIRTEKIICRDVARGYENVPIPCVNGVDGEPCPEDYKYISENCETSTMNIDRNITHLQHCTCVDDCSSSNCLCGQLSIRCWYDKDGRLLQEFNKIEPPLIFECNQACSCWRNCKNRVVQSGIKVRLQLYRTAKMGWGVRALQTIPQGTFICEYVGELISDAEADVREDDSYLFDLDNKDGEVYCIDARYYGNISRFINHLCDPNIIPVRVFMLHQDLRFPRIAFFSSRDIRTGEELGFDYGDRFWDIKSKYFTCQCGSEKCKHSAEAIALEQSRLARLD
#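 AlphaScreen detection with an anti-monomethyl H3K9 antibody quantified product after a 2 h room-temperature reaction containing 500 nM biotinylated H3K9 peptide, 20 µM SAM and 20 nM enzyme, which had been preincubated 15 min with compound.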
# PLK1 PBD inh – blocks phosphopeptide binding to human PLK1 polo-box domain; P53350; Plk1 PBD binding of FITC phosphopeptide, fluorescence polarization; Potency, µM, for inactives: max response, negative = inhibition, hits mostly inhibitors; 360,000 tested, 2.8% active; AID 720504; further: potency means the concentration at half of the fitted maximal effect; series mostly up to about 57 µM; on the % scale 0 is the no-effect control and ±100 the full control effect; nearly all actives have a fitted effect of over 65% in size
# BAZ2B block – inhibitors of human BAZ2B bromodomain. Q9UIF8. AlphaScreen BAZ2B-H3K14Ac peptide displacement. Potency, µM (highest dose often 114 µM), for the others: at the top dose activity change, negative = inhibition, hits mostly inhibitors. 360,000 tested, 4.4% active. AID 504333; further: potency means the concentration at half of the fitted maximal effect; on the % scale 0 is the no-effect control and ±100 the full control effect; nearly all actives have a fitted effect of over 60% in size
#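 Complex of BAZ2B and biotin-H3K14Ac (50 nM apiece) forms over 30 min at RT, then faces library compounds up to 110 uM for another 30 min; AlphaScreen beads added, 20 min dark incubation, luminescence read.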
# PI5P4K alpha inh – blocks human PI5P4K alpha kinase activity; P48426; PI5P4Kalpha enzyme, ADP-Glo luminescence, 60 min; hits give low values; max response, %; 330,000 tested, 1.2% active; AID 652105; active means max response of -50% or lower; inconclusive means between -30% and -50%; inactive means -30% or higher; further: value at the top dose of about 77 µM; on the % scale 0 is the no-effect control and ±100 the full control effect
#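 Luminescence from ADP-Glo served as readout of PI5P4Kalpha activity in a qHTS format. Reaction: enzyme, substrate, compound, ATP at 5 microM final, 60 min at RT.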
# JMJD2A Tudor – blocks the human JMJD2A Tudor domain; O75164; AlphaScreen JMJD2A-Tudor / H3K4me3 peptide binding; Potency, µM (top dose mostly 114 µM), inactives show top-dose activity change, negative = inhibition, hits mostly inhibitors; 390,000 tested, 4.4% active; further: potency means the concentration at half of the fitted maximal effect; on the % scale 0 is the no-effect control and ±100 the full control effect; nearly all actives have a fitted effect of over 50% in size
# HP1b chromo inh – blocks HP1-beta chromodomain binding to methylated histone tails; P83916; AlphaScreen HP1-beta / biotin-H3K9me3 peptide binding; Potency, µM (top dose mostly 114 µM), for inactives: top-dose activity change, negative = inhibition, hits mostly inhibitors; 390,000 tested, 0.56% active; further: potency means the concentration at half of the fitted maximal effect; nearly all actives have a fitted effect of over 70% in size
# Target sequence (P83916 whole entry, looked up): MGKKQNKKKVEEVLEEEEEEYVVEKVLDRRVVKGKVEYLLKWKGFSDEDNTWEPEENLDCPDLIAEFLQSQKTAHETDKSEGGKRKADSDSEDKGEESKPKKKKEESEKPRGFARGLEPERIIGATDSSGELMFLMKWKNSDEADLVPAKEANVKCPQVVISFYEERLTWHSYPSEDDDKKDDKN
#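 AlphaScreen: HP1-beta (50 nM) preformed 30 min with biotin-H3(1-18)K9me3 peptide (50 nM) in PBS pH 7.4, 0.01% Tween-20. Compound added for 30 min at RT, then streptavidin donor/nickel chelate acceptor beads (10 ug/mL) for 30 min.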
# * marks the source's active call; other numbers are inactive results; ? = inconclusive; . = not tested or not shown; [ ] = dose if it differs, or a comment. Unless noted, the call rests on the fitted dose curve; in most records, active means well fitted curve in the direction sought with a large enough effect; inconclusive means small, poorly fitted or top-dose-only effect, or another doubt; inactive means no such curve, though single readings can be large; an effect the other way counts as inactive or inconclusive.
SMILES,G9a inh,PLK1 PBD inh,BAZ2B block,PI5P4K alpha inh,JMJD2A Tudor,HP1b chromo inh
CC(=O)N1CCc2c(sc(NC(=O)CN3C(=O)c4ccccc4C3=O)c2C(N)=O)C1,?,-28%,?,-77*,-13%,33%
Cc1cn(C2CC3OCC(NC(=O)C(NC(=O)OC(C)(C)C)C(C)OCc4ccccc4)C3O2)c(=O)[nH]c1=O (stereo not drawn),.,.,.,.,-3%,14%
CCOC(=O)Cc1csc(NC(=O)CSc2nnc(C)n2C)n1,17%[59 µM],-2%,2%,0,-16%,28%
CCCCN(C)C(=S)Nc1ccc2nc(N3CCN(CC)CC3)cc(C)c2c1,45µM*,-12%,-29%,4,-7%[11.4 µM],14%
Cc1ccc(-n2ncc3c(=O)n(CC(=O)N4CCN(C(=O)c5ccco5)CC4)cnc32)cc1,34%[12.7 µM],-3%,8%,3,-2%,26%
COc1ccc(Cl)cc1NC(=O)CSc1cn(CC(=O)N2CCCCCC2)c2ccccc12,?,.,-19%,.,-21%,12%
CCOC(=O)c1c(NC(=O)CSc2ncn[nH]2)sc(C(=O)N(C)C)c1C,50µM*,-10%,8%,1,-6%,12%
CN(C)c1ccc(CNC(=O)c2ccc(CNc3c(N4CCCCC4)c(=O)c3=O)cc2)cc1,45µM*,-1%,-9%,8,?,7%
OC(COc1ccccc1)CN1CCCC1 (stereo not drawn),-29%,5%,79µM*,0,56µM*,0%
O=C(O)c1ccc(CNC(=O)c2ccc(S(=O)(=O)N3CCCC3)cc2)cc1,.,6%,.,0,.,.
Cc1ccccc1-c1cc(NCCN2CCOCC2)ncn1,-32%[0.501 µM],.,.,.,.,.
COC(=O)CCC(=O)OC1(C)C(=O)C2=CN(C(CO)CO)C(c3ccc(OC)cc3)=CC2=C(Br)C1=O (stereo not drawn),2%[12.7 µM],.,?,.,.,.
O=C(N/N=C/c1cccnc1)c1[nH]ncc1Br,-46%,0%,-9%,9,-8%,17%
O=C(O)CCN1C(=O)/C(=C\c2cccc(OCc3ccccc3)c2)SC1=S,?,19µM*,-38%,2,-34%,-15%
Cc1ccc(NC(=O)c2c(C)nn(-c3ccccc3)c2Cl)cc1,?,27µM*,1%,0,?,29%
CC(/C=N/NC(=O)Cc1cccn1C)=C\c1ccco1,11µM*,-3%,?,?,?,-2%
CCOc1cc(C(=O)Nc2cc(C)ccn2)cc(OCC)c1OCC,-22%,-5%,-3%,.,-2%,37%
COc1cc(OC)c(NC2=CC(=O)C(=O)c3ccccc32)cc1Cl,40µM*,0%,?,-16,?,?
COc1cccc(/C=N/NC(=O)CCn2c3ccccc3c3ccccc32)c1,18µM*,-1%,-25%,23,8%,27%
CS(=O)(=O)N1CCN(S(=O)(=O)c2ccccc2[N+](=O)[O-])CC1,0%,?,-14%,-13,-6%[11.4 µM],-5%
CCCc1cc(=O)[nH]c2nnc(SCCC(C)C)n12,10%[59 µM],.,4%,.,-3%,46%
COc1cccc(NC(=O)Cc2ccccc2)c1,-10%,-2%,-6%,0,6%,46%
Cc1c(C(=O)N(C)C)sc2nc(-c3ccccn3)[nH]c(=O)c12,?,-30%,10µM*,-9,50µM*,8%
O=S(=O)(c1ccc2nc(Nc3ccc(Br)cc3F)ccc2c1)N1CCCCC1,0%[59 µM],.,9%,.,-4%,48%
CSc1ncccc1C(=O)OCC(=O)c1ccc(Br)s1,42%,19µM*,24%,-9,?,?
SMILES,G9a inh,PLK1 PBD inh,BAZ2B block,PI5P4K alpha inh,JMJD2A Tudor,HP1b chromo inh
Cc1nc2sc(C(c3ccco3)N3CCN(c4ccccc4F)CC3)c(O)n2n1 (stereo not drawn),45µM*,-4%,-30%,.,-18%,10%
Cc1ccc(NC2CC(=O)N(c3ccc(C)cc3)C2=O)cc1 (stereo not drawn),-3%,?,6%,-5,8%[11.4 µM],-24%
COc1cc(C2Nc3ccccc3C(=O)N2Cc2ccco2)ccc1O (stereo not drawn),.,.,.,.,-8%[57.1 µM],18%[57 µM]
CC(C)c1ccc(NC(=S)NCCc2c[nH]c3ccccc23)cc1,45µM*,-10%,35µM*,7,?,?
COc1cccc(NC(=O)C2(C)CCN2C(=O)Cc2cccc3ccccc23)c1 (stereo not drawn),.,-5%,.,17,.,.
CCOCCCN1CN(Cc2ccco2)CNC1=S,16µM*,?,-25%,-1,-8%,-8%
O=C(CC1CCOCC1)Nc1ccc(Cl)c(Cl)c1,40µM*,?,-15%,0,0%,26%
COCC(=O)Nc1nc2n(n1)C(c1ccc(Cl)cc1)CC(c1ccc(OC)cc1)N2 (stereo not drawn),79µM*,-24%,?,-9,?,53%
Cc1ccc(-c2nnc(SCc3nc4ccccc4[nH]3)n2Cc2ccco2)cc1,.,-12%,?,.,79µM*,6%
CCN1CCC(N(Cc2cccc(OC)c2)C(=O)Nc2cccc(C)c2C)CC1,-31%[59 µM],.,-2%,.,-13%,20%
CC1(C)CC(=O)c2cnc(N)nc2C1,32%,27µM*,-18%[57.1 µM],-18,?,-9%
Cc1cccc(CNC(=O)C2CCN(S(=O)(=O)c3cccc4nonc34)CC2)c1,6%[59 µM],.,-1%,.,-6%,26%
CN(C)/[N+]([O-])=N/Oc1cc(O/[N+]([O-])=N/N2CCCC2CO)c([N+](=O)[O-])cc1[N+](=O)[O-] (stereo not drawn),.,.,.,.,-25%,2%
CCOc1cc(C)nc(N2CCC(C(=O)NC3CC3)CC2)n1,.,-17%,.,-17,-23%,18%[57 µM]
O=C(O)c1ccccc1NCc1ccncc1,40µM*,-5%,-39%,.,-5%,31%
COc1ccc(C(=O)c2[nH]c(N)c(C(=O)NCCc3c[nH]c4ccccc34)c2-c2ccc(OC)c(OC)c2)cc1,.,1%,.,-4,.,.
COc1ccc(Cl)cc1NC(=O)CN1CCN(S(=O)(=O)c2ccc(F)cc2)CC1,5%,-4%,-10%,-9,-7%,26%
NC(=O)C1CCN(Cc2cccc(OCc3ccccc3)c2)CC1,.,-5%,?,-5,2.5µM*,?
CN1C2C=C3C(C#N)=C(N)C(C#N)(C#N)[C@@H](c4cccs4)C3C1CC2 (stereo partly drawn),-24%[12.7 µM],-14%,-1%,-7,-23%,48%
CC(=O)N/C(=C\c1ccccc1)C(=O)OCC(=O)N1CCCCCC1,-38%,-8%,1%,4,-7%,18%
COc1ccc(NS(=O)(=O)c2ccc(OC)c(N(C)S(=O)(=O)c3ccc(Cl)cc3)c2)cc1,50µM*,-20%,-38%,.,-26%,-17%
NCCSC1CC(=O)N(Cc2ccc(F)cc2)C1=O (stereo not drawn),40µM*,-4%,-5%,0,2%,36%
CCOC(=O)c1c(NC(=O)CCN2CCOCC2)sc(C)c1-c1ccccc1,?,-14%,-36%,23,?,0%
